# Screening data (PubChem BioAssay)
# PABP FP inh = blocks human PABP binding to poly(A) RNA. P11940. fluorescence polarization. calls only at 35 µM. 290,000 tested, 1% active;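 further: calls also rest on retests at 20 µM and on dose response follow-up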
# Target sequence (P11940 whole entry, looked up): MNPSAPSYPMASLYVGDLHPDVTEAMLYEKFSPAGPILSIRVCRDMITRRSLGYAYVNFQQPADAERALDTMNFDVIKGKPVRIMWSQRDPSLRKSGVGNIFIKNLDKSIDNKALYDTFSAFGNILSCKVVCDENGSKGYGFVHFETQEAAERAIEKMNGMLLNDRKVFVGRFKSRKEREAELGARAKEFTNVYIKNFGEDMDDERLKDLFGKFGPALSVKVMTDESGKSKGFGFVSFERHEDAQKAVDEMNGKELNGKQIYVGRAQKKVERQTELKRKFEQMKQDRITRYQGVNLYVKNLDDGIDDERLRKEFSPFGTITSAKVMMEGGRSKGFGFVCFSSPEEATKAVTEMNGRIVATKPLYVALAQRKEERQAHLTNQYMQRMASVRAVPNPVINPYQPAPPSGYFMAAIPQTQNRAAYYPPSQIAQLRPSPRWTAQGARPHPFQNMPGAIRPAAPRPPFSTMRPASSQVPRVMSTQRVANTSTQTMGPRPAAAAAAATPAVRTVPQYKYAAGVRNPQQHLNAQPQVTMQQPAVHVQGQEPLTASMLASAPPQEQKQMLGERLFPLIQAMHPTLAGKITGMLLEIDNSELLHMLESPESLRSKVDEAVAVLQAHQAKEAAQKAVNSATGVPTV
# MLLE-PAM2 inh = inhibitors of microRNA-mediated deadenylation, human PABP1 MLLE binding; P11940; GST-MLLE / FITC-PAM2 fluorescence polarization; inhibition, % at 20 µM; 360,000 tested, 0.36% active; AID 588489; in the data active means inhibition above about 35%, passing the limit was not always enough;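 further: plate controls were DMSO wells with GST-MLLE for no effect and wells lacking GST-MLLE protein for full effect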
# PHOSPHO1 inh = blocks human PHOSPHO1 phosphatase activity. inhibition, % at 13.3 µM. recombinant PHOSPHO1, absorbance phosphatase assay. 290,000 tested, 1.1% active. Q8TCT1; in the data active means inhibition above about 60%
# eIF4H FP inh = inhibitors of RNA binding by human eIF4H | eIF4H fluorescence polarization binding assay | inhibition, % at 35 µM | 290,000 tested, 0.94% active;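 further: calls also rest on retests at 20 µM and on dose response follow-up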
# APOBEC3A inh = inhibitors of human APOBEC3A DNA deaminase | AID 493011 | recombinant A3A, FAM/TAMRA ssDNA deamination fluorescence | 330,000 tested, 0.41% active | inhibition, % at 20 µM | P31941;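 active means at least 40% inhibition at 20 µM here, with at most 30% in a related deaminase screen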;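 further: plate controls were A3A with DMSO for no effect and wells lacking A3A enzyme for full effect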
# APOBEC3G inh = inhibitors of human APOBEC3G DNA deaminase; AID 493012; recombinant A3G, ssDNA deamination FAM/TAMRA fluorescence; inhibition, % at 20 µM; Q9HC16; 330,000 tested, 0.28% active;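 active means inhibition of at least 40% at 20 µM, with no more than 30% in the related APOBEC3A deaminase screen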;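 further: plate controls were DMSO wells with A3G for no effect and wells lacking A3G enzyme for full effect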
# Starred values were filed as active, the others as inactive; i = inactive; ? = inconclusive; . = not tested or not shown; + = active, no number; ! = a repeat was not active. A selection: hits, their analogues and other compounds. The true share with any hit is near 2.6%. Unless noted, how the calls were made is not given here.
SMILES,PABP FP inh,MLLE-PAM2 inh,PHOSPHO1 inh,eIF4H FP inh,APOBEC3A inh,APOBEC3G inh
CCN(CC)CCN(C)C(=O)CCc1nnc(-c2ccc(C)s2)o1,i,10,60*,2,15,-3
Cc1ccccc1Nc1n[nH]c(=S)s1,.,24,.,.,.,.
CN(C)S(=O)(=O)c1ccc(Cl)c(NC(=O)COC(=O)/C=C/c2ccco2)c1,+,-28,28,10,14,-1
O=S(=O)(O)Sc1ccccc1,.,35,.,.,.,.
Cc1cc(-c2n[nH]c(=S)n2-c2ccccc2)nn1C,i,9,-15,11,1,16
CC(C)[C@H](NC(=O)C1CCN(C(=O)[C@H](Cc2ccccc2)NC(=O)OC(C)(C)C)CC1)C(=O)O,i,-3,61*,-4,-5,-10
S=c1[nH]nc(-c2ccc3ccccc3n2)n1-c1cc(Cl)cc(Cl)c1,i,-64,1,3,-2,-10
COc1cc(OC)c(NC(=O)c2ccc3c(SCC(=O)O)c4c(nc3c2)CCCC4)cc1Cl,+,1,-65,81*,-3,-6
COCCCN1C(=O)C(CC(=O)NCCN2CCOCC2)CC(C(=O)N(C(C)C)C(C)C)=C1C (stereo unspecified),.,-8,.,.,.,.
COc1ccc(-n2nc([N+](=O)[O-])c(=NCCCN3CCCC3=O)n2O)cc1,i,-4,61*,0,4,0
O=C(Nc1ccc(-n2nncc2-c2ccco2)cc1)c1cc2ccccc2oc1=O,i,-3,31,61*,13,13
Cc1nnc(SCC(=O)Nc2sc3c(c2C#N)CCCCC3)n1N,i,20,61*,6,-15,1
CCc1cccc(NC(=O)CCS(=O)(=O)c2ccc(Br)cc2)c1,i,-8,5,81*,47,34
C=CCc1cccc(C=Nc2ccc(Br)cc2)c1O,i,-10,11,2,1,-4
CCOC(=O)CSc1nc2c(c(=O)[nH]c(=O)n2C)n1C/C=C(/C)Cl,i,37*,81*,2,3,17
Cc1ccc(CCNC(=O)c2coc3nc4ccccc4nc23)cc1,+,-28,4,73,1,3
O=C(c1ccc(NS(=O)(=O)c2cccc([N+](=O)[O-])c2)cc1)N1CCN(C(=O)c2ccco2)CC1,.,7,.,.,2,-1
CC(=O)N1c2ccc(S(=O)(=O)NCc3ccco3)cc2CC1C (stereo unspecified),i,-4,17,1,-3,-2
COc1cc(C2C(C#N)=C(N)Oc3cc(C)oc(=O)c32)cc(OC)c1OC (stereo unspecified),i,5,44,8,-5,6
CN(/N=C/c1c[nH]c2ccccc12)c1cnn(-c2ccc(F)c(Cl)c2)c(=O)c1Cl,+,-92,18,78*,-4,-5
CC(C)Cc1cc(C(=O)Nc2c(F)cc(F)cc2Br)no1,i,11,6,61*,-3,-9
CCn1c(O)c(N=NC(=S)NCC2CCCO2)c2ccccc21 (stereo unspecified),i,25,16,-4,-5,-6
Cc1cccn2c(=O)c(C=O)c(N3CCN(c4ccc(F)cc4)CC3)nc12,+,6,26,96*,2,1
S=c1[nH]nc(-c2cc(-c3ccco3)[nH]n2)n1-c1ccccc1Cl,i,-21,86*,41,41,78
O=C(CSc1nc2ccccc2[nH]1)NCc1ccc(F)cc1,i,-7,8,-1,-3,-4
SMILES,PABP FP inh,MLLE-PAM2 inh,PHOSPHO1 inh,eIF4H FP inh,APOBEC3A inh,APOBEC3G inh
C=CCn1c(=N)c(C(=O)NCCCOC)cc2c(=O)n3cccc(C)c3nc21,i,7,-30,-11,-1,0
O=C(N/N=C/c1ccc([N+](=O)[O-])o1)c1ccc2c(c1)OCO2,+,-5,-4,79*,6,2
CN(C)S(=O)(=O)c1ccc(C(=O)NCc2ccccn2)cc1,i,-13,62*,6,0,-4
CCOc1cccc(N)c1,.,-3,.,.,-5,-13
COc1ccc(-c2cn3c(C)c(C(=O)Nc4ccncc4)sc3n2)cc1,i,-6,94*,-10,-5,-4
NS(=O)(=O)c1ccc(NC(=S)NC(=O)c2ccc(-c3ccccc3)cc2)cc1,i,43*,0,2,-2,-3
Cc1ccc(C)c(OCC(=O)N2CCN(c3ncccn3)CC2)c1,.,10,.,.,-3,-7
Cc1ccc(NC(=O)CN(C)C(=O)COC(=O)C2=COCCO2)cc1,.,-12,.,.,2,-11
N#Cc1c(NC(=O)CSc2nnnn2C2CCCCC2)sc2c1CCCC2,i,-14,4,-1,-1,-6
N#Cc1cccc(NC(=O)CN2CCN(Cc3ccccc3)CC2)c1,i,8,22,-13,3,0
Cc1csc(NC(=O)c2cc(-c3ccco3)nc3ccccc23)n1,+,-16,-6,88*,27,16
Cc1ccc(S(=O)(=O)NNc2ccccc2)c(C)c1,i,24,76*,-9,.,.
CC(C)NC(=O)CCCC(=O)NC(C)C,+,3,10,2.2*,-5,-9
N#CC1=C(N)C(C#N)(C#N)C(c2cccnc2)C2CC(c3ccccc3)CC=C12 (stereo unspecified),+,63,8,?,-2,-7
Cc1cc(NC2CCCCC2)nc(N2CCOCC2)n1,i,-5,11,1,-3,-3
O=C(Nc1cc2nn(-c3ccccc3)nc2cc1Cl)c1ccco1,+,-17,21,28*,-4,-3
NC(=O)N1c2ccccc2CC(=O)c2ccccc21,+!,61*,14,71*!,-1,-6
S=C1NCc2cncnc2N1,.,-1,.,.,.,.
Cc1cc(C)n(-c2ncc3c(n2)N(CCO)CCOC3=O)n1,i,16,37,-4,-1,-7
c1ccc(-n2ncc3c2ncn2nc(-c4ccco4)nc32)cc1,i,15,-36,50*,8,20
CC1(C)Cc2c(cnn2-c2ccc(F)cc2)C(NC(=O)c2ccc(=O)oc2)C1 (stereo unspecified),i,-15,61*,-11,0,-3
